Coupling enz = inhibits coupling enzyme system, counter-screen for aldolase hits. coupling enzyme system counterscreen, AmpLite Red fluorescence. AID 2472. 290,000 compounds, 0.67% hits. activity change, negative = inhibition, % at 58.2 µM, hits read low; in the data active = activity change below about -30%
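Counterscreen of the coupled detection system alone, without aldolase: glyceraldehyde-3-phosphate coupling enzymes plus AmpLite Red readout. Compounds at 57.5 uM final, 10 min RT preincubation, 20 min RT reaction, fluorescence 525/598 nm.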
Tau FP inhib = tau fibrillization inhibition (FP); Potency, µM (highest dose often 57.7 µM), for inactives: at the top dose activity, negative = inhibition, most hits filed as inhibitors; K18 P301L tau heparin fibrillization, Alexa594 FP, 6 h; P10636; 280,000 compounds, 0.39% hits; AID 1468; note: potency is the fitted concentration of half-maximal effect; nearly all actives have a fitted effect of over 55% in size
Target sequence (P10636 561-689 P618L limits assumed): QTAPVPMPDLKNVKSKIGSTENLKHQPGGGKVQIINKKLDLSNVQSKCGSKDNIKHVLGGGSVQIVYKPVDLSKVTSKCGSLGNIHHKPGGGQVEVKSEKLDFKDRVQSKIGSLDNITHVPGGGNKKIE
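Quantitative HTS format: compounds meet 15 uM recombinant K18 P301L tau and Alexa 594-tau tracer in 100 mM sodium acetate pH 7; 20 uM heparin triggers fibrillization at 37 C over 6 hr; FP gives the signal.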
Tau fibril ThT = inhibitors of human tau fibril formation, thioflavin T binding | P10636 | recombinant tau K18 P301L, heparin-induced fibrillization, ThT fluorescence | Potency, µM (top dose mostly 57.4 µM), for the others: at the top dose activity, negative = inhibition, actives largely listed as inhibitors | 270,000 compounds, 2.1% hits | AID 1460; note: potency is the fitted concentration of half-maximal effect; nearly all actives have a fitted effect of over 55% in size
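Aggregation was driven by heparin (20 uM final) acting on recombinant tau […] bearing P301L in 100 mM sodium acetate pH 7; fibrils were detected with Thioflavin T.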
Tau fluor cs = counter-screen for tau fibril formation inhibitors | tau K18 P301L Alexa594 fluorescence, heparin fibrillization | Potency, µM (top dose mostly 57.7 µM), for the others: top-dose activity change, negative = decrease | 280,000 compounds, 0.93% hits | AID 1463; note: potency is the fitted concentration of half-maximal effect; nearly all actives have a fitted effect of over 55% in size
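Human tau K18 P301L (15 uM unlabeled, 0.24 uM Alexa 594-labeled) in 100 mM sodium acetate pH 7 with 20 uM heparin, 6 hr at 37 C. ThT 30 uM added, 1 hr ambient; Alexa 594 FP and total fluorescence read at 555/632 nm.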
USP1 inh = USP1/UAF1 (human) deubiquitinase inhibition | 390,000 compounds, 0.23% hits | O94782 | recombinant USP1/UAF1, Ub-Rhodamine cleavage fluorescence | AID 743255 | Potency, µM (titrated, usually from 57.1 µM), for the others: at the highest dose activity change, negative = inhibition, usual class: inhibitors; note: potency is the fitted concentration of half-maximal effect; nearly all actives have a fitted effect of over 60% in size
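High-throughput fluorogenic screen: 1nM USP1/UAF1 complex, Ub-Rho substrate 150nM final, 50mM HEPES pH 7.8 with 0.5mM EDTA, 0.1 mg/ml BSA, 1mM TCEP and 0.01% Tween-20.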
* marks the source's active call; other numbers are inactive results; [ ] = dose if it differs, or a comment. Compounds with a hit are over-represented: about 2.3% of the library has one in this group of screens. Unless noted, calls come from the whole dose curve; as a rule, active = well fitted curve in the direction sought with a large enough effect; inconclusive = small, poorly fitted or top-dose-only effect, or another doubt; inactive = no such curve, though single readings can be large; an effect the other way counts as inactive or inconclusive. % is set by controls: 0 for no effect and ±100 for the full control effect.

`COc1ccc(CN=Cc2[nH]c3ccc(Br)c(Cl)c3c2O)cc1` gave Coupling enz -30*, Tau FP inhib inconclusive, Tau fibril ThT 16µM*, Tau fluor cs inconclusive and USP1 inh 14µM*.
Cc1cc(O)c2c(c1O)C(=O)c1c(O)cc(C)c(O)c1C2=O was read as Coupling enz -4, Tau FP inhib -15%, Tau fibril ThT inconclusive and Tau fluor cs -27%.
Screening CC[C@H](C)[C@H](NC(=O)[C@H](CC(C)C)NC(=O)[C@@H](N)CO)C(=O)NCC(=O)N[C@@H](CCCN=C(N)N)C(=O)N[C@@H](CC(C)C)C(=O)O returned Coupling enz 0.
Cc1ccccc1Cn1c(CN2CCC(C(=O)NCCN(C)C)CC2)cc2ccccc21 was read as Tau FP inhib 1%, Tau fibril ThT -10%, Tau fluor cs -10% and USP1 inh -25%.
Cc1ccc(OCCSCc2nnc(NC(=O)Nc3cccc(Cl)c3)s2)cc1 was read as Coupling enz 1, Tau FP inhib 16µM*, Tau fibril ThT 10%, Tau fluor cs inconclusive and USP1 inh -8%.
Screening O=C(CSc1nc2ncccc2[nH]1)Nc1cc(F)ccc1F returned Tau FP inhib -5%, Tau fibril ThT -1%, Tau fluor cs -14% and USP1 inh -10%.
Brc1ccc(-c2cn3nc4c(nc3n2)CCCC4)cc1 was read as Coupling enz -7, Tau FP inhib inconclusive, Tau fibril ThT 18µM*, Tau fluor cs inconclusive and USP1 inh inconclusive.
C=CCOC(=O)N[C@H](/C(C(=O)OC)=C(\C)NCc1ccccc1)c1ccc(C)cc1 was read as Coupling enz 0, Tau FP inhib 8%, Tau fibril ThT inconclusive and Tau fluor cs -4%.
Screening Cc1ccc(Nc2nc(-c3ccc(F)cc3)cs2)nc1 returned Coupling enz -3 and USP1 inh -18%.
CC(=O)CC1OC(=O)C(Br)=C1NCc1ccccc1 (configuration not stated) was read as Coupling enz 2, Tau FP inhib inconclusive, Tau fibril ThT 8.9µM*, Tau fluor cs -19% and USP1 inh -21%.
`CSc1nc(NCCOC(C)=O)c(C#N)c(-c2ccc(C(C)(C)C)cc2)n1` gave Tau FP inhib 1%, Tau fibril ThT -7%, Tau fluor cs -15% and USP1 inh -13%.
`Cc1ccc(Nc2nc(-c3ccc(O)c(O)c3)cs2)nc1` gave Coupling enz -11, Tau FP inhib 14%, Tau fibril ThT 10µM*, Tau fluor cs 14µM*[quencher] and USP1 inh -14%.
For O=C(O)C1Nc2c(cccc2C(F)(F)F)C2C=CCC12 (configuration not stated) the results were Coupling enz 3.
Screening N#CC1=C(N)Oc2n[nH]c(-c3cccnc3)c2C1c1ccc([N+](=O)[O-])o1 (configuration not stated) returned Coupling enz 1, Tau FP inhib inconclusive, Tau fibril ThT 13µM*, Tau fluor cs inconclusive and USP1 inh -26%.
For CCc1ccc(CN2CCc3nc(Nc4ccc5c(c4)OCCO5)ncc3C2)cc1 the results were Tau FP inhib inconclusive, Tau fibril ThT inconclusive, Tau fluor cs inconclusive and USP1 inh 6%.
`O=C(/C=C/c1c[nH]c2ccccc12)c1cccc2ccccc12` gave Coupling enz -12, Tau FP inhib inconclusive, Tau fibril ThT inconclusive, Tau fluor cs 6.3µM*[quencher] and USP1 inh -23%.
Screening N#CC1=C(SCC(=O)c2ccc(Br)cc2)NC2=C(C(=O)CCC2)C1c1ccco1 (configuration not stated) returned Coupling enz -1, Tau FP inhib -15%, Tau fibril ThT 14µM*, Tau fluor cs inconclusive and USP1 inh -18%.
For COC(=O)c1ccc(NC(=O)Nc2ccc(OC)c(OC)c2)cc1 the results were Coupling enz 2, Tau FP inhib 16%, Tau fibril ThT inconclusive, Tau fluor cs inconclusive and USP1 inh -8%.

Source: PubChem BioAssay
